# Results as given in the supplement of paper PMC8728848.
# This excerpt belongs to a sample that is enriched for the strongest signals.
# B1: MIC1 (Toxoplasma gondii), O00834 (protein)
# chain: VGPEAYGEASHSHSPASGRYIQQMLDQRCQEIAAELCQSGLRKMCVPSSRIVARNAVGITHQNTLQWRCFDTASLLESNQENNGVNCVDDCGHTIPCPGGVHRQNSNHATRHEILSKLVEEGVQRFCSPYQASANKYCNDKFPGTIARRSKGFGNNVEVAWRCYEKASLLYSVYAECASNCGTTWYCPGGRRGTSTELDKRHYTEEEGIRQAIGSVDSPCSEVEVCLPKDENPPLCLDESGQISRT
# B2: FaeGab (Escherichia coli) (protein)
# chain: WMTGDFNGSVDIGGSITADDYRQKWEWKVGTGLNGFGNVLNDLTNGGTKLTITVTGNKPILLGRTKEAFATPVSGGVDGIPQIAFTDYEGASVKLRNTDGETNKGLAYFVLPMKNAEGTKVGSVKVNASYAGVFGKGGVTSADGELFSLFADGLRAIFYGGLTTTVSGAALTSGSAAAARTELFGSLSRNDILGQIQRVNANITSLVDVAGSYREDMEYTDGTVVSAAYALGIANGQTIEATFNQAVTTSTQWSAPLNVAITYY
# What was measured:
# Assay in all cases: glycan array binding signal (z-score within array); higher = stronger binding
# Conditions in all cases: glycan notation: IUPAC condensed, linker removed
# [1] = target: Fuc(a1-2)Gal(b1-4)[Fuc(a1-3)]GlcNAc(b1-3)Gal(b1-4)Glc
# Method in brief: (§1)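 Arrays were curated from the Consortium for Functional Glycomics database, 3228 in total, and kept only where the protein sequence was available. Binding is expressed as a within-array Z-score. This score was averaged across arrays of the same protein sequence at different concentrations or buffers and across linkers, and negative values can be read as non-binding.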
# [2] = target: Fuc(a1-2)[Gal(a1-3)]Gal(b1-4)GlcNAc(b1-3)Gal(b1-4)Glc
# Method in brief: as §1
# [3] = target: Fuc(a1-3)[Gal3S(b1-4)]Glc
# Method in brief: as §1
# Fuc(a1-6)GlcNAc = target: Fuc(a1-6)GlcNAc
# Method in brief: as §1
# [4] = target: Gal(b1-4)GlcNAc(b1-3)[Gal(b1-4)GlcNAc(b1-6)]Gal(b1-4)GlcNAc(b1-3)[Gal(b1-4)GlcNAc(b1-6)]Gal(b1-4)GlcNAc(b1-3)[Gal(b1-4)GlcNAc(b1-6)]Gal(b1-4)GlcNAc(b1-3)[Gal(b1-4)GlcNAc(b1-6)]Gal(b1-4)GlcNAc(b1-3)Gal(b1-4)Glc
# Method in brief: as §1
# [5] = target: Glc(b1-3)Glc(b1-3)Glc(b1-3)Glc(b1-3)Glc(b1-3)Glc(b1-3)Glc
# Method in brief: as §1
# Glc(b1-4)Glc = target: Glc(b1-4)Glc
# Method in brief: as §1
# [6] = target: Glc(b1-4)Glc(b1-4)Glc(b1-4)Glc(b1-4)Glc(b1-4)Glc(b1-4)Glc(b1-4)Glc(b1-4)Glc
# Method in brief: as §1
# [7] = target: Glc(b1-4)Glc(b1-4)Glc(b1-4)Glc(b1-4)Glc(b1-4)Glc(b1-4)Glc(b1-4)Glc(b1-4)Glc(b1-4)Glc
# Method in brief: as §1
# [8] = target: GlcNAc(a1-4)Gal(b1-3)[Fuc(a1-2)]Gal
# Method in brief: as §1
# [9] = target: Kdn(a2-3)[GalNAc(b1-4)]Gal(b1-3)GlcNAc
# Method in brief: as §1
# Man(a1-6)Man = target: Man(a1-6)Man
# Method in brief: as §1
# [10] = target: Neu5Ac(a2-3)Gal(b1-4)GlcNAc(b1-2)Man(a1-3)[Neu5Ac(a2-3)Gal(b1-4)GlcNAc(b1-2)Man(a1-6)]Man(b1-4)GlcNAc(b1-4)[Fuc(a1-6)]GlcNAc
# Method in brief: as §1
# [11] = target: Neu5Ac(a2-3)Gal(b1-4)GlcNAc6S(b1-3)Gal6S(b1-3)GlcNAc6S
# Method in brief: as §1
# [12] = target: Neu5Ac(a2-3)Gal(b1-4)[Fuc(a1-3)]GlcNAc(b1-3)Gal(b1-4)Glc
# Method in brief: as §1
# [13] = target: Neu5Ac(a2-3)Gal6S(b1-4)[Fuc(a1-3)]GlcNAc6S(b1-3)Gal(b1-4)Glc
# Method in brief: as §1
# [14] = target: Neu5Ac(a2-3)[GalNAc(b1-4)]Gal(b1-3)GalNAc(b1-4)[Neu5Ac(a2-3)]Gal(b1-4)Glc
# Method in brief: as §1
# [15] = target: Neu5Ac(a2-3)[GalNAc(b1-4)]Gal(b1-4)Glc
# Method in brief: as §1
# Neu5Ac(a2-6)Gal(b1-4)Glc = target: Neu5Ac(a2-6)Gal(b1-4)Glc
# Method in brief: as §1
# [16] = target: Neu5Ac(a2-8)Neu5Ac(a2-3)Gal(b1-3)GalNAc(b1-4)[Neu5Ac(a2-8)Neu5Ac(a2-3)]Gal(b1-4)Glc
# Method in brief: as §1
# [17] = target: Neu5Gc(a2-3)Gal(b1-3)GlcNAc(b1-3)Gal(b1-4)Glc
# Method in brief: as §1
# [18] = target: Neu5Gc(a2-3)[GalNAc(b1-4)]Gal
# Method in brief: as §1
# [19] = target: Neu5Gc(a2-6)Gal(b1-3)GlcNAc(b1-3)Gal(b1-4)Glc
# Method in brief: as §1
# [20] = target: Neu5Gc(a2-6)Gal(b1-4)GlcNAc(b1-2)Man(a1-3)[Neu5Gc(a2-6)Gal(b1-4)GlcNAc(b1-2)Man(a1-6)]Man(b1-4)GlcNAc(b1-4)GlcNAc
# Method in brief: as §1
# Neu5Gc(a2-6)GalNAc = target: Neu5Gc(a2-6)GalNAc
# Method in brief: as §1
# [21] = target: Xyl(a1-6)Glc(b1-4)[Xyl(a1-6)]Glc(b1-4)[Xyl(a1-6)]Glc(b1-4)Glc
# Method in brief: as §1
# [22] = target: Fuc(a1-2)Gal(b1-4)[Fuc(a1-3)]GlcNAc(b1-3)Gal(b1-4)[Fuc(a1-3)]GlcNAc(b1-3)Gal(b1-4)[Fuc(a1-3)]GlcNAc
# Method in brief: as §1
# Gal(a1-3)Gal = target: Gal(a1-3)Gal
# Method in brief: as §1
# [23] = target: Gal(b1-3)GlcNAc(b1-3)Gal(b1-4)GlcNAc
# Method in brief: as §1
# Gal3S(b1-3)GlcNAc = target: Gal3S(b1-3)GlcNAc
# Method in brief: as §1
# Gal6S(b1-4)GlcNAc = target: Gal6S(b1-4)GlcNAc
# Method in brief: as §1
# Glc(a1-4)Glc = target: Glc(a1-4)Glc
# Method in brief: as §1
# Glc(a1-6)Glc(a1-6)Glc = target: Glc(a1-6)Glc(a1-6)Glc
# Method in brief: as §1
# [24] = target: GlcNAc(b1-4)GlcNAc(b1-4)GlcNAc
# Method in brief: as §1
# [25] = target: Man(a1-2)Man(a1-2)Man(a1-6)[Man(a1-3)]Man
# Method in brief: as §1
# Neu5Ac(a2-3)Gal = target: Neu5Ac(a2-3)Gal
# Method in brief: as §1
# [26] = target: Neu5Ac(a2-3)[Neu5Ac(a2-6)]GalNAc
# Method in brief: as §1
# [27] = target: Neu5Ac(a2-6)Gal(b1-4)GlcNAc(b1-3)Gal(b1-4)[Fuc(a1-3)]GlcNAc(b1-3)Gal(b1-4)[Fuc(a1-3)]GlcNAc
# Method in brief: as §1
# [28] = target: Neu5Ac(a2-8)Neu5Ac(a2-8)Neu5Ac(a2-8)Neu5Ac(a2-3)[GalNAc(b1-4)]Gal(b1-4)Glc
# Method in brief: as §1
# [29] = target: Neu5Ac(b2-6)Gal(b1-4)GlcNAc
# Method in brief: as §1
# [30] = target: Neu5Gc(a2-6)Gal(b1-4)GlcNAc
# Method in brief: as §1
binder,measurement,setting,value
B1,glycan array binding signal (z-score),[1],-0.296
same,glycan array binding signal (z-score),[2],-0.253
same,glycan array binding signal (z-score),[3],-0.041
same,glycan array binding signal (z-score),Fuc(a1-6)GlcNAc,-0.287
same,glycan array binding signal (z-score),[4],-0.287
same,glycan array binding signal (z-score),[5],-0.287
same,glycan array binding signal (z-score),Glc(b1-4)Glc,-0.287
same,glycan array binding signal (z-score),[6],-0.287
same,glycan array binding signal (z-score),[7],-0.287
same,glycan array binding signal (z-score),[8],-0.299
same,glycan array binding signal (z-score),[9],-0.274
same,glycan array binding signal (z-score),Man(a1-6)Man,-0.312
same,glycan array binding signal (z-score),[10],2.46
same,glycan array binding signal (z-score),[11],4.52
same,glycan array binding signal (z-score),[12],0.087
same,glycan array binding signal (z-score),[13],2.46
same,glycan array binding signal (z-score),[14],1.29
same,glycan array binding signal (z-score),[15],2.98
same,glycan array binding signal (z-score),Neu5Ac(a2-6)Gal(b1-4)Glc,-0.342
same,glycan array binding signal (z-score),[16],-0.411
same,glycan array binding signal (z-score),[17],2.33
same,glycan array binding signal (z-score),[18],4.78
same,glycan array binding signal (z-score),[19],2.08
same,glycan array binding signal (z-score),[20],0.198
same,glycan array binding signal (z-score),Neu5Gc(a2-6)GalNAc,4.8
same,glycan array binding signal (z-score),[21],-0.287
B2,glycan array binding signal (z-score),[22],-0.302
same,glycan array binding signal (z-score),Gal(a1-3)Gal,0.089
same,glycan array binding signal (z-score),[23],-0.347
same,glycan array binding signal (z-score),Gal3S(b1-3)GlcNAc,-0.012
same,glycan array binding signal (z-score),Gal6S(b1-4)GlcNAc,-0.201
same,glycan array binding signal (z-score),Glc(a1-4)Glc,8.87
same,glycan array binding signal (z-score),Glc(a1-6)Glc(a1-6)Glc,10.2
same,glycan array binding signal (z-score),Glc(b1-4)Glc,4.4
same,glycan array binding signal (z-score),[24],0.132
same,glycan array binding signal (z-score),[25],1.91
same,glycan array binding signal (z-score),Neu5Ac(a2-3)Gal,-0.477
same,glycan array binding signal (z-score),[26],-0.489
same,glycan array binding signal (z-score),[27],-0.433
same,glycan array binding signal (z-score),[28],-0.352
same,glycan array binding signal (z-score),[29],-0.473
same,glycan array binding signal (z-score),[30],-0.5
